According to PubChem BioAssay (EPA / NIEHS):
Results filed as inconclusive are left out. Calls of active or inactive are those of the source. How the source made its calls, unless noted: active means hit-call score of the fitted dose curve at least 0.9, where 1 is the maximum; inactive means score below 0.9.

Legend:
[1] = biological target: Oxysterols receptor LXR-beta (Homo sapiens) (UniProt P55055); assay: ATG_LXRb_TRANS: Attagene TRANS-FACTORIAL HepG2 Assay for human Liver X Receptor beta (LXRb) (AID 2282981; active means hit-call score of the fitted dose curve at least 0.9, where 1 is the maximum); conditions: HepG2 Attagene TRANS GAL4-LXRb reporter, mRNA
Outline: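 Multiplexed reporter assay, HepG2, 24 h dosing. Fluorescence of labelled RT-PCR products after capillary electrophoresis gives transcript level; positive fitting direction relative to DMSO.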

[2] = ATG_M_06_TRANS: Attagene TRANS-FACTORIAL HepG2 Assay for M06 Transcription Factor (Internal Marker) (AID 2282983; active means hit-call score of the fitted dose curve at least 0.9, where 1 is the maximum); conditions: HepG2 Attagene TRANS M06 internal marker reporter
Outline: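 Human liver HepG2 cells bearing transiently transfected chimeric NR-GAL4 reporter units were treated with chemicals for 24 h. Total RNA was reverse-transcribed, reporter sequences amplified and labelled, then quantified by capillary electrophoresis. Activity was fitted upward relative to DMSO.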

[3] = ATG_M_32_TRANS: Attagene TRANS-FACTORIAL HepG2 Assay for M32 Transcription Factor (Internal Marker) (AID 2282984; active means hit-call score of the fitted dose curve at least 0.9, where 1 is the maximum;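 further: transcript level of a background control reporter unit measured by RT-PCR and capillary electrophoresis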); conditions: HepG2 Attagene TRANS M32 internal marker reporter
Outline: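 Internal-marker readout from a multiplexed transcription reporter panel. HepG2 cells were transfected with GAL4-UAS reporter units, treated 24 hours, and reporter transcript levels determined by fluorescence after RT-PCR and capillary separation.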

[4] = biological target: Nuclear respiratory factor 1 (Homo sapiens) (UniProt Q16656); assay: ATG_NRF1_CIS: Attagene CIS-FACTORIAL HepG2 Assay for human Nuclear Respiratory Factor 1 (NRF1) Orphan Gene (AID 2282987); conditions: HepG2 NRF1 cis-element reporter, Attagene multiplex; actives raise or lower the signal
Outline: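 Cells (HepG2, transient MRTU transfection) are exposed to compound for 24 h, then RNA isolated and reporter mRNA amplified and fluorescently labelled. Fragments are separated by capillary electrophoresis; signal change is fitted bidirectionally relative to DMSO.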

[5] = ATG_NFI_CIS: Attagene CIS-FACTORIAL HepG2 Assay for human Nuclear Factor I (NFI) (AID 2282989); conditions: HepG2 cis-regulatory reporter, NFI response element transcription; actives raise or lower the signal
Outline: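 Read-out: reporter mRNA via RT-PCR plus capillary electrophoresis with fluorescence detection. Transiently transfected HepG2 (endogenous TF activity on cis promoters), 24 h compound exposure; gain or loss of signal fitted against DMSO.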

[6] = biological target: Myc proto-oncogene protein (Homo sapiens) (UniProt P01106); assay: ATG_Myc_CIS: Attagene CIS-FACTORIAL HepG2 Assay for human Myelocytomatosis (Myc) Proto-Oncogene Transcription Factor (AID 2282990); conditions: HepG2, Attagene cis-reporter transcription factor activity; actives raise or lower the signal
Outline: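 Fluorescence intensity of reporter-specific cDNA fragments, separated by capillary electrophoresis, gives the signal. Transfected HepG2 cells carrying cis-promoter reporter constructs are incubated with compound for 24 h; DMSO serves as baseline.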

[7] = ATG_NF_kB_CIS: Attagene CIS-FACTORIAL HepG2 Assay for human Nuclear Factor Kappa B (NF-kB) (AID 2282991); conditions: HepG2 Attagene cis-factorial NF-kB reporter mRNA; actives raise or lower the signal
Outline: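 Measures mRNA induction of an NF-kB-responsive cis-element reporter in HepG2 cells transfected with multiple reporter units, sampled 24 h post-dosing; quantified by fluorescence after RT-PCR and capillary electrophoresis, fitted for activation or inhibition against DMSO.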

[8] = biological target: Nuclear receptor subfamily 4 group A member 2 (Homo sapiens) (UniProt P43354); assay: ATG_NURR1_TRANS: Attagene TRANS-FACTORIAL HepG2 Assay for human Nuclear Receptor Related Protein 1 (NURR1) (AID 2282985; active means hit-call score of the fitted dose curve at least 0.9, where 1 is the maximum); conditions: HepG2 Attagene TRANS reporter, mRNA readout
Outline: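 Endpoint: reporter mRNA increase relative to DMSO. HepG2 cells transfected with reporter units, treated 24 h; RNA processed by RT-PCR, labelling, HpaI digestion and capillary electrophoresis.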

[9] = biological target: Transcriptional activator Myb (Homo sapiens) (UniProt P10242); assay: ATG_Myb_CIS: Attagene CIS-FACTORIAL HepG2 Assay for human Myeloblastosis (Myb) Proto-Oncogene Transcription Factor (AID 2282986); conditions: HepG2 Attagene CIS-FACTORIAL Myb reporter transcription; actives raise or lower the signal
Outline: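 Transiently transfected HepG2 cells, treated 24 h. Reporter mRNA quantified by RT-PCR/capillary electrophoresis; bidirectional fit relative to DMSO.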

Measured: AC50

Sequence of Transcriptional activator Myb (Homo sapiens) (P10242 whole entry, looked up): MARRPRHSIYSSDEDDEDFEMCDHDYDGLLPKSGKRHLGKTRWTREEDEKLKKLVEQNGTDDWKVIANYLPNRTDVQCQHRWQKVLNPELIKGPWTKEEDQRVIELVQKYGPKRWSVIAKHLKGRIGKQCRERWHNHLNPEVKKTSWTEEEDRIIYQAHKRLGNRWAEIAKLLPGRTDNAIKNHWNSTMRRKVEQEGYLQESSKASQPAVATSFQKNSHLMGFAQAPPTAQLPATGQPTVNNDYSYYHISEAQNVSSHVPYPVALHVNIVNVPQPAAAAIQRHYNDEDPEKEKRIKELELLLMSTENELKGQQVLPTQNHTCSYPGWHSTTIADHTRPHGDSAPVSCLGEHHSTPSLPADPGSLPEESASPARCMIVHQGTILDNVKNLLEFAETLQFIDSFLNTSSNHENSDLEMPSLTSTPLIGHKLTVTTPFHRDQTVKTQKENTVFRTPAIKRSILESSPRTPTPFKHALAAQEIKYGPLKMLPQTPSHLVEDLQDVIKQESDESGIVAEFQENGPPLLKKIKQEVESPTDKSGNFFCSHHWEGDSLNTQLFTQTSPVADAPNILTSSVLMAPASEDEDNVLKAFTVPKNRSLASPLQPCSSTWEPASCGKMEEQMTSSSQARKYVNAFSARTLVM
Sequence of Nuclear respiratory factor 1 (Homo sapiens) (Q16656 whole entry, looked up, the tested form may be a part): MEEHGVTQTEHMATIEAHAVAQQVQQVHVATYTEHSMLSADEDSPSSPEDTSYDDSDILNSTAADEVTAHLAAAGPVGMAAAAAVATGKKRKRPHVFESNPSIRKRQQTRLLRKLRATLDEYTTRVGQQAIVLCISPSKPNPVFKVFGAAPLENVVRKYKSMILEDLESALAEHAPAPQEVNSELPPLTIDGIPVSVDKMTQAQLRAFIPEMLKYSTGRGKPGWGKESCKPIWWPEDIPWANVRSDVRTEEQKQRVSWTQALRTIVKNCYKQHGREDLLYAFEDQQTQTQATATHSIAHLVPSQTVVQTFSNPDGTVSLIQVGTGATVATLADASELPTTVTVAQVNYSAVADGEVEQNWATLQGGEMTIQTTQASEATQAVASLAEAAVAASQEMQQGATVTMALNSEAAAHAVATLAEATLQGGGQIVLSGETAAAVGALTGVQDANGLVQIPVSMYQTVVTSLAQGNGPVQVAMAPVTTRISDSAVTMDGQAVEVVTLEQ
Sequence of Nuclear receptor subfamily 4 group A member 2 (Homo sapiens) (P43354 whole entry, looked up): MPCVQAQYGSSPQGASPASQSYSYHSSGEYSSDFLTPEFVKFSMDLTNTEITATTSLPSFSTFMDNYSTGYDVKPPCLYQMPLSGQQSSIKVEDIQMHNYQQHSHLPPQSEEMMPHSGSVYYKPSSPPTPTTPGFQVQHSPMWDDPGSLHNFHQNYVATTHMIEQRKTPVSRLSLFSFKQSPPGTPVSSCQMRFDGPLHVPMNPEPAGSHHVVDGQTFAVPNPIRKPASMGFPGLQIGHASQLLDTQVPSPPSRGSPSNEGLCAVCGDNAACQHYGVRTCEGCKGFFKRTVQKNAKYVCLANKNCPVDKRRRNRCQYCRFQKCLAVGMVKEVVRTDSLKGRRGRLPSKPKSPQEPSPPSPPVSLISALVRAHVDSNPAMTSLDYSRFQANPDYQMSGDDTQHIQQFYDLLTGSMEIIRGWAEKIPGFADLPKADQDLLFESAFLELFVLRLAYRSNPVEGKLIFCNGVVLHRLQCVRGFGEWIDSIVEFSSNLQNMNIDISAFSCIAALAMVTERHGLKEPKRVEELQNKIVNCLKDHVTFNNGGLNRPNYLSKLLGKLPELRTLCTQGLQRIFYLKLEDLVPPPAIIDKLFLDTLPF
Sequence of Myc proto-oncogene protein (Homo sapiens) (P01106 whole entry, looked up, the tested form may be a part): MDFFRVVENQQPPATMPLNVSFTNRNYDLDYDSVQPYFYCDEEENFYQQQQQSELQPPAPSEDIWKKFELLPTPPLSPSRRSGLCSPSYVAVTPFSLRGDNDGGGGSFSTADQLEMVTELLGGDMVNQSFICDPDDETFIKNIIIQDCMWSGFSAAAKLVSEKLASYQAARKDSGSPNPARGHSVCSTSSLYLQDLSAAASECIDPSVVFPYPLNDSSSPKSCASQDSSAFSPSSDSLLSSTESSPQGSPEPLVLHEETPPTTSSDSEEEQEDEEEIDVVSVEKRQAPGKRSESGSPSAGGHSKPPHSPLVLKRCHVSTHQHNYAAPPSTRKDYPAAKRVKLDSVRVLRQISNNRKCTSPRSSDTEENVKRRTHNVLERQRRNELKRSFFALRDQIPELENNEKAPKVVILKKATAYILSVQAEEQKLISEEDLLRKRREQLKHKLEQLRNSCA
Sequence of Oxysterols receptor LXR-beta (Homo sapiens) (P55055 whole entry, looked up, the tested form may be a part): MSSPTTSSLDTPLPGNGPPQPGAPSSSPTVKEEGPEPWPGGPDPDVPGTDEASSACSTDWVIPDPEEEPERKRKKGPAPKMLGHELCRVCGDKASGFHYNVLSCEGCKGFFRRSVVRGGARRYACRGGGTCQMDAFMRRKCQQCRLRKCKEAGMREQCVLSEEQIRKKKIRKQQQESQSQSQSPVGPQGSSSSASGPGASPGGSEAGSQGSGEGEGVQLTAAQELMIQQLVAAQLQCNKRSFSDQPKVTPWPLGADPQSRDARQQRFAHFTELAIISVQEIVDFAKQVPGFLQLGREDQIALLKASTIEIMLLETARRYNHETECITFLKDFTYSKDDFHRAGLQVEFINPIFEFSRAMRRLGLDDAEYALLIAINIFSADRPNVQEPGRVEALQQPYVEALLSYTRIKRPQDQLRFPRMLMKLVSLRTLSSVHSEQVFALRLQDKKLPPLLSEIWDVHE

CC(C)CC(C)(c1ccc(O)cc1)c1ccc(O)cc1
active: [5] 16.9 µM
not listed: [3]
inactive: all other assays above

Oc1c(Cl)cc(Cl)cc1Cl
inactive: [1] | [2] | [3] | [9] | [6]

Brc1c(Br)c(Br)c(Oc2c(Br)c(Br)c(Br)c(Br)c2Br)c(Br)c1Br
not listed: [6] | [9]
inactive: all other assays above

CCOP(=S)(OCC)SCS(=O)(=O)C(C)(C)C
active: [1] 53.5 µM
not listed: [9]
inactive: all other assays above

OCCCCO
not listed: [3]
inactive: all other assays above

C#C[C@]1(O)CC[C@H]2[C@@H]3CCC4=CC(=O)CC[C@]4(C)[C@H]3CC[C@@]21C
not listed: [3] | [8]
inactive: all other assays above

CC(C)(C)c1ccc(CCOc2ncnc3ccccc23)cc1
inactive: [1] | [3] | [9] | [4] | [5]

CCCCCCCCCCCCN(C)C
active: [4] 54.2 µM | [5] 57.2 µM | [6] 50.9 µM
inactive: [1] | [2] | [9]

CC(C)(C)c1ccccc1O
active: [8] 63.4 µM | [4] 100 µM | [5] 100 µM | [7] 164 µM
inactive: [1] | [3] | [9] | [6]

COc1ccc(N)cc1
not listed: [2] | [7]
inactive: all other assays above

CCN(CCO)CCO
not listed: [3]
inactive: all other assays above

CC(O)(CS(=O)(=O)c1ccc(F)cc1)C(=O)Nc1ccc(C#N)c(C(F)(F)F)c1 (stereo unspecified)
not listed: [8]
inactive: all other assays above

Cc1ccccc1OP(=O)(Oc1ccccc1C)Oc1ccccc1C
active: [8] 26.7 µM
not listed: [2] | [7]
inactive: all other assays above

OCCN(CCO)CCO
not listed: [3] | [6] | [8]
inactive: all other assays above

C1CCC(C2CCCCC2)CC1
not listed: [3] | [8]
inactive: all other assays above

O=[N+]([O-])c1cc([As](=O)(O)O)ccc1O
not listed: [8]
inactive: all other assays above

CCCCN(CCCC)C(=S)S
active: [9] 100 µM | [4] 152 µM
inactive: [1] | [2] | [5]

CC1(C)COP(Oc2ccccc2)OC1
inactive: all assays above

C=C(C)[C@@H]1CC=C(C=O)CC1
not listed: [3]
inactive: all other assays above

Fc1cccc(Cl)c1CCl
not listed: [7] | [8] | [9]
inactive: all other assays above

O=C(Cl)OCCOCCOC(=O)Cl
not listed: [2] | [7] | [8]
inactive: all other assays above

CCCCCCCCCCCCCl
not listed: [2] | [7] | [8]
inactive: all other assays above

C#CCO
not listed: [6] | [7] | [8]
inactive: all other assays above

O=C=Nc1ccc(Cl)cc1
active: [6] 149 µM
not listed: [2]
inactive: all other assays above

CNC(=O)N(C)c1nc2ccccc2s1
not listed: [6] | [9]
inactive: all other assays above

CCOP(=S)(OCC)SCSc1cc(Cl)ccc1Cl
not listed: [2] | [7]
inactive: all other assays above

O=c1[nH]c(=O)n(Cl)c(=O)n1Cl
not listed: [7] | [9]
inactive: all other assays above

O=C(N[C@H]1CN2CCC1CC2)c1ccc2c(c1)OCCO2
not listed: [6] | [7] | [8]
inactive: all other assays above

CC(C)(c1ccccc1)c1cc(-n2nc3ccccc3n2)c(O)c(C(C)(C)c2ccccc2)c1
not listed: [3]
inactive: all other assays above

Oc1cc(Cl)c(Cl)cc1Cl
active: [5] 66.4 µM | [6] 152 µM
not listed: [8] | [9]
inactive: all other assays above

CCOC(=O)C(SP(=S)(OC)OC)c1ccccc1 (stereo unspecified)
not listed: [2] | [6]
inactive: all other assays above

CC(C)O.CC(C)O.OCCN(CCO)CCO.OCCN(CCO)CCO.[Ti]
not listed: [8]
inactive: all other assays above
